Inconclusive results are not listed. Calls of active or inactive are those of the source. Calls come from the whole dose curve; as a rule, active = well fitted inhibition curve with a large enough effect; inconclusive = small, poorly fitted or top-dose-only effect, or effect the other way; inactive = no such curve, though single readings can be large or run the other way.
experiment: DHR3 selectivity assay for inhibitors of ROR gamma transcriptional activity; settings: Drosophila S2 Gal4-DHR3 UAS-luciferase, 20 h; series mostly up to 92.2 µM
Excerpt: NIH Molecular Libraries Probe Production Network [MLPCN] NIH Chemical Genomics Center [NCGC] MLPCN Grant: R03 DA026211-01 Assay Provider: Dan Littman, New York University Assay Overview: The retinoic acid-related orphan receptor (ROR) gamma is a transcription factor that has a central role in the differentiation of Th17 cells, a subset of T helper cells that secrete the inflammatory cytokines IL-17A, IL-17F, and IL-22. Th17 cells have been implicated in graft versus host disease, autoimmune disease and asthma. RORgamma is induced in naive T helper cells in the presence of TGF-beta combined with IL-6, IL-21, or IL-23, and thereafter directs the expression of the Th17 lineage cytokines. To identify […] inhibitors, a Drosophila Schneider cell line was stably transfected with two vectors: a gene expressing a fusion of the Gal4 DNA binding domain and the transactivation domain of the Drosophila Hormone Receptor 3 (DHR3), under the control of the metallothionine promoter and a Photinus luciferase reporter regulated by the Gal4 binding site enhancer, UAS. […] Small molecule inhibitors that inhibit components common to the RORgamma and DHR3 assays, such as proteins that interact with general nuclear hormone receptors, will be active in both assays and thus scored as nonselective.
Assay Protocol Summary: For screening, 600 cells in 4 uL/well were dispensed into white solid 1536-well plates (Grenier) using a solenoid-based dispenser. Following transfer of 23 nL compound or DMSO vehicle by a pin tool, the plates were incubated 1 hr at ambient temperature, and 1 uL/well copper sulfate (700 uM final concentration) was added. The plates were centrifuged 15 s at 1000 RPM and incubated 20 hr at ambient temperature. After addition of 1.5 uL Photinus luciferase detection reagent, the plates were incubated 10 min at ambient temperature and then read by an ViewLux (Perkin Elmer) to detect luminescence.
Potency is the fitted concentration of half-maximal effect.

Potency, active:
CN(C)S(=O)(=O)c1ccc(NC(=O)/C=C/c2ccccc2Cl)cc1 1620 nM
CCOc1ncccc1C(=O)OCC(=O)Nc1ccc(-c2nc3ccc(C)cc3s2)cc1 363 nM
COc1ccc(-c2c[n+]3c(n2-c2ccc(C)cc2)CCCCC3)cc1 8120 nM
CCOC(=O)c1sc(NC(=O)c2ccc(S(=O)(=O)N(C)C)cc2)nc1C 45.7 nM
Cc1cc(C)c2sc(NC(=O)c3ccc(N4C(=O)CCC4=O)cc3)nc2c1 102 nM
COc1ccc(C(=O)/C=C/c2ccc(OC)cc2OC)c(O)c1 645 nM

Potency, inactive:
COc1cc(O)c(C(CC(=O)N2CCCC(C(F)(F)F)C2)c2ccc3c(c2)OCO3)c(OC)c1 (configuration not stated)
COc1cc(O)c(C(CC(=O)N2CCCC(C)C2)c2ccc3c(c2)OCO3)c(OC)c1 (configuration not stated)
COc1cc(OC)c(C(CC(=O)N2CC(C)CC(C)C2)c2ccc3c(c2)OCO3)c(OCC(N)=O)c1 (configuration not stated)
COc1cc(O)c(C(CC(=O)N(C)c2cccc(C)c2)c2ccc3c(c2)OCO3)c(OC)c1 (configuration not stated)
COc1cc(O)c(C(CC(=O)N2CCCC(C)C2)c2ccc3ccccc3c2)c(OC)c1 (configuration not stated)
COc1ccc(C(CC(=O)N2CCCC(C)C2)c2c(O)cc(OC)cc2OC)c(OC)c1 (configuration not stated)
COCC1CCCN(C(=O)CC(c2ccc3c(c2)OCO3)c2c(O)cc(OC)cc2OC)C1 (configuration not stated)
CC1CCCN(C(=O)CC(c2ccc3c(c2)OCO3)c2ccc(O)cc2O)C1 (configuration not stated)
COc1cc(O)c(C(CC(=O)N2CCCC(C)(C)C2)c2ccc3c(c2)OCO3)c(OC)c1 (configuration not stated)
COc1cc(O)c(C(CC(=O)N2CCC(C)CC2)c2ccc3c(c2)OCO3)c(OC)c1 (configuration not stated)
COc1ccccc1C(CC(=O)N1CCCC(C)C1)c1ccccc1 (configuration not stated)
Cc1cccc(C(CC(=O)NCCc2ccccc2)c2ccccc2)c1O (configuration not stated)
COc1cc(O)c(C(CC(=O)NC2CCCc3ccccc32)c2ccc3c(c2)OCO3)c(OC)c1 (configuration not stated)
CCC(=O)C1CCCN(C(=O)CC(c2ccc3c(c2)OCO3)c2c(O)cc(OC)cc2OC)C1 (configuration not stated)
COc1cc(O)c(C(CC(=O)N2CCCC(C)C2)c2ccccc2OC)c(OC)c1 (configuration not stated)
COc1cc(O)c(C(CC(=O)N2CCCC(C)C2)c2cccc3ccccc23)c(OC)c1 (configuration not stated)
